Data taken from PubChem BioAssay AID602281 (The Scripps Research Institute Molecular Screening Center, 2012).
“And” between values parts separate entries of the source, which are not always exact repeats. Equal values may be shown once. Screen size: about 360,000 compounds; about 2,900 (0.81%) were called active.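 How the source made its calls: active means inhibition above the mean inhibition across every tested compound plus 3 SD (cut at about 22% in these data); inactive means the rest.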 Many of the other results were omitted from the sample, so actives are more common in it than they were. The source holds several records for some structures; these can differ, active in one and inactive in another.

Target: Perilipin-5 (Homo sapiens) + 1-acylglycerol-3-phosphate O-acyltransferase ABHD5 (Homo sapiens) (UniProt Q00G26+Q8WTS1)
Test: ABHD5-PLIN5 interaction inhibitors, primary screen, cell lysate, split luciferase complementation, luminescence (AID 602281);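 further: 0% = DMSO only wells and the 100% control is not disclosed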
Settings: Split G. princeps luciferase complementation, 4 h, at 4 µM, stronger effect = higher value

Chain of Perilipin-5 (Homo sapiens) + 1-acylglycerol-3-phosphate O-acyltransferase ABHD5 (Homo sapiens) (Q00G26 whole entry, looked up): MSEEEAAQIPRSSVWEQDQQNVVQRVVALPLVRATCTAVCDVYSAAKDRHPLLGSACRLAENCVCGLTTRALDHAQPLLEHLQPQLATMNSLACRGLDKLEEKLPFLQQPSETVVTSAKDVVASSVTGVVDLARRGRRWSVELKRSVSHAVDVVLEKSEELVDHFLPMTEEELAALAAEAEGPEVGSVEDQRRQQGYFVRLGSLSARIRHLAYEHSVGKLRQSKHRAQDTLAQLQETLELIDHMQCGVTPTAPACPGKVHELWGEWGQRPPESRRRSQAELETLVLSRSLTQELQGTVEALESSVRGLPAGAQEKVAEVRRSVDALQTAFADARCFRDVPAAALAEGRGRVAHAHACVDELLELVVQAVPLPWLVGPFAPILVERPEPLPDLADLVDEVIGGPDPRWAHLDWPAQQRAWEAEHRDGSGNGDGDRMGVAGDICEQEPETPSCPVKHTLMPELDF
Chain of Perilipin-5 (Homo sapiens) + 1-acylglycerol-3-phosphate O-acyltransferase ABHD5 (Homo sapiens) (Q8WTS1 whole entry, looked up): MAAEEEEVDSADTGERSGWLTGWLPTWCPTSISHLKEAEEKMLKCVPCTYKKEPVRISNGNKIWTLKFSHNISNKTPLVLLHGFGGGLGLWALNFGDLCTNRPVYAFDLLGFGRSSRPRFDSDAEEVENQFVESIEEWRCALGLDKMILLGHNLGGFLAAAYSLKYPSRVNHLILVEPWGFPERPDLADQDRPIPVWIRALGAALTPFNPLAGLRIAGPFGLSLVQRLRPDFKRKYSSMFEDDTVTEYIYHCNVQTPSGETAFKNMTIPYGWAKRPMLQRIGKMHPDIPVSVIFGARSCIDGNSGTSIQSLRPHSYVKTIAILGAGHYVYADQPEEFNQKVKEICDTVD

inhibition, active:
O=[N+]([O-])c1c(NCCO)cc(Sc2nc3ccccc3s2)c2nonc12 42.8%, O=C(c1cccnc1)N(c1cc2sc(=O)oc2c2ccccc12)S(=O)(=O)c1ccccc1 55.9%, O=C(/C=C/c1ccc(Cl)cc1Cl)c1cccnc1 74.7%, Nc1cccc(OCCCCCOc2cccc(N)c2)c1 68.8%, OC(CNCC1CCCO1)Cn1c2ccc(Br)cc2c2cc(Br)ccc21 (configuration not stated) 27.7%, Cc1cccc(C)c1NC(=O)C(c1cccc2ccccc12)n1c(=O)c(-c2ccco2)nc2ccccc21 (configuration not stated) 71.4%, COc1ccc(/C=C/C(=O)c2cc(Br)ccc(=O)c2O)cc1 22.1%, O=C(O)c1ccc2c(c1)C(=O)N(c1ccc(/C=C/C(=O)c3ccccc3)cc1)C2=O 50.4%, Cc1ccc(Cc2c(-c3ccco3)nc3ccc(Cl)cn23)cc1 54.8%, O=C(CCc1nnc2ccc(NCc3ccco3)nn12)Nc1cc(F)ccc1F 22.5%, COc1ccc2c(c1OC)C(=O)OC2Nc1nc(-c2ccccc2)cs1 (configuration not stated) 38.8%

inhibition, inactive:
COc1cccc(C(CC(=O)NCCN2CCOCC2)NS(=O)(=O)c2ccc(C)cc2)c1OC (configuration not stated) 9.39%, CC(=O)Nc1ccc(NC(=O)CC2CCCC2)cc1 1.52%, Cc1cc(C)n(CC(C)NCc2c(C(=O)N3CCOCC3)nc3c(C)cccn23)n1 (configuration not stated) 1.11%, CN(CC(=O)NCCc1ccccc1)S(=O)(=O)c1cnc[nH]1 1.21%, COC(=O)COc1ccc2c(c1C)O/C(=C\c1ccco1)C2=O 14.5%, COc1ccc(/C(C)=N/NC(=O)CCC(=O)Nc2ccc(Cl)cc2Cl)c(OC)c1 -4.09%, O=C(C1CCCO1)N1CCN(C(=O)C23CC4CC(CC(C4)C2)C3)CC1 (configuration not stated) 0.93%, O=c1cc(O)c(-c2cccc(C(F)(F)F)c2)c(Cl)[nH]1 1.03%, CCOc1ccc(NC(=O)CN(C)CC(=O)Nc2cccc(Cl)c2C)cc1OCC -2.27%, CCN(CC)CCNS(=O)(=O)c1ccc(/C=C/C(=O)O)cc1 4.35%, Cc1ccc(S(=O)(=O)N[C@H](CO)C(C)C)cc1 2.76%, Cc1ccc(S(=O)(=O)Cn2nnnc2CN2CCN(Cc3ccc4c(c3)OCO4)CC2)cc1 -0.76%, CCCCCCN1CCN(C2CN(Cc3cn(CCCCCC)nn3)S(=O)(=O)C2)CC1 (configuration not stated) -2.61%, COc1cccc(N2CC(NS(=O)(=O)c3cccs3)CC2=O)c1 (configuration not stated) 0.8%, CCC(C)CN1C(=O)CSCC1(C)C(=O)NCc1ccccc1 (configuration not stated) -0.17%, COCCN1CCn2c(nc3cc(NS(C)(=O)=O)ccc32)C1 3.04%, COc1cc(C)c(C)cc1S(=O)(=O)N1CCCc2ccccc21 3.45%, CCCN1CCn2c3c(c4cc(Br)ccc42)CCCC31 (configuration not stated) -7.51%, O=C(CN1CCN(c2ccccc2F)CC1)c1ccc2c(c1)OCO2 1.72%, CCN(CCCNC(=O)CCn1c(=O)[nH]c2ccsc2c1=O)c1ccccc1 -1.79%, Cc1cn(C)c(=O)n(C)c1=O -0.3%, COc1cc(/C=C/CNC[C@H]2O[C@@H](n3cnc(C(N)=O)n3)[C@H](O)[C@@H]2O)ccc1O 9.45%, N#Cc1ccc(C2N=C(c3ccccc3)NO2)cc1 (configuration not stated) 5.57%, O=C(CCCN1C(=O)C(c2ccccc2)Oc2cccnc21)Nc1ccccc1Br (configuration not stated) 6.82%, Cc1cccc(NC(=O)c2cccc(C(=O)Nc3cccc(C)c3C)n2)c1C -2.21%, CCOC(=O)CSc1nc(C)c(Oc2ccc(Cl)cc2Cl)c(=O)[nH]1 -1.81%, CCOc1cc(C(=O)O)ccc1OCCOc1ccccc1 -0.9%, O=C1Cc2cc(S(=O)(=O)Nc3cccc(F)c3)ccc2N1 -4.67%, Fc1cccc(Cc2c(-c3cccc(Cl)c3)nc3ccc(Br)cn23)c1 -8.3%, COc1ccc(/C(O)=C2/C(=O)C(=O)N(CCCN(C)C)C2c2ccccc2)cc1OC (configuration not stated) -4.94%, OC1CSc2nc3ccccc3n2C1 (configuration not stated) 1.22%, c1ccc(CC2CCN(c3nc4ccccc4n4cnnc34)CC2)cc1 -9.78%, O=C(O)CC(SCC(=O)Nc1ccc(Br)cc1)C(=O)O (configuration not stated) 0.5%, O=C(c1cc(COc2ccc(F)cc2F)on1)N1CCOCC1 -0.17%, CSc1ccc(CN2CCC2(C)C(=O)NCc2ccccc2Br)cc1 (configuration not stated) -5.69%, NC1=NC(=O)S/C1=C\c1ccc(O)cc1 7.71%, CC(C=Cc1ccccc1)=NNS(=O)(=O)c1ccc([N+](=O)[O-])cc1 1.47%, Cc1csc2ncc(C(=O)N(Cc3ccccc3)c3ccccn3)c(=O)n12 3.35%, COc1cc(NC(=S)NCCSc2ccc(C)cc2)cc(OC)c1 -1.88%, COC(=O)C[C@H]1C[C@@H]2c3cc(N(C)C)ccc3O[C@@H]2[C@H](CO)O1 0.67%, Cc1cc(N2CCCC2=O)cc(C)c1S(N)(=O)=O -1%, C#CCOCCOCCOCCNc1nc(N2CCN(C(=O)C([C@@H](C)O)n3cc([C@@H](N)CCCCN)nn3)CC2)nc(N2CCN(C(=O)[C@H](CCCCN)n3cc(CN)nn3)CC2)n1 (some centres not stated) 8.85%, CCC(=O)NC(Nc1cc(C)ccn1)(C(F)(F)F)C(F)(F)F 7.47%, Cc1ccc(S(=O)(=O)N2CCC(C(=O)N[C@@H](C)C(=O)NCCc3ccccc3)CC2)cc1 -6.43%, O=C(c1cccc(F)c1)N1CCC(O)(c2cccnc2)CC1 0.25%

inhibition, 16.9% (inactive) and 27.5% (active):
c1ccc(CCC2=NCCn3cccc32)cc1
